# Inconclusive results are not listed. The source made the active and inactive calls.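 The calls were made as follows, unless noted: active = inhibition over a set limit, the all-compound mean plus 3 SD, in both replicate runs; inconclusive = over that limit in just one replicate run; inactive = at or under that limit in both runs.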
# Assays:
# [1] = Her2 expression decrease, cell viability multiplex – SKBR3 breast tumor cells, AlphaScreen, ATP viability, primary screen (AID 461;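 active = Her2 level under about 52% in both replicate screens, with viability over 70% of control, limit read from the data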;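 as to Her2 level: lower value means less Her2 protein in the cells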;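 as to viability: percent of carrier control wells set as 100% viability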); conditions: SKBR3 Her2 protein level, 18-24 h, measured here: SKBR3 viability, ATP luminescence, at 10 µM
# [2] = target: Receptor tyrosine-protein kinase erbB-2 (Homo sapiens) (UniProt P04626); assay: as above; conditions: 18-24 h, at 10 µM, stronger effect = lower value
# Receptor tyrosine-protein kinase erbB-2 (Homo sapiens), sequence (P04626 whole entry, looked up): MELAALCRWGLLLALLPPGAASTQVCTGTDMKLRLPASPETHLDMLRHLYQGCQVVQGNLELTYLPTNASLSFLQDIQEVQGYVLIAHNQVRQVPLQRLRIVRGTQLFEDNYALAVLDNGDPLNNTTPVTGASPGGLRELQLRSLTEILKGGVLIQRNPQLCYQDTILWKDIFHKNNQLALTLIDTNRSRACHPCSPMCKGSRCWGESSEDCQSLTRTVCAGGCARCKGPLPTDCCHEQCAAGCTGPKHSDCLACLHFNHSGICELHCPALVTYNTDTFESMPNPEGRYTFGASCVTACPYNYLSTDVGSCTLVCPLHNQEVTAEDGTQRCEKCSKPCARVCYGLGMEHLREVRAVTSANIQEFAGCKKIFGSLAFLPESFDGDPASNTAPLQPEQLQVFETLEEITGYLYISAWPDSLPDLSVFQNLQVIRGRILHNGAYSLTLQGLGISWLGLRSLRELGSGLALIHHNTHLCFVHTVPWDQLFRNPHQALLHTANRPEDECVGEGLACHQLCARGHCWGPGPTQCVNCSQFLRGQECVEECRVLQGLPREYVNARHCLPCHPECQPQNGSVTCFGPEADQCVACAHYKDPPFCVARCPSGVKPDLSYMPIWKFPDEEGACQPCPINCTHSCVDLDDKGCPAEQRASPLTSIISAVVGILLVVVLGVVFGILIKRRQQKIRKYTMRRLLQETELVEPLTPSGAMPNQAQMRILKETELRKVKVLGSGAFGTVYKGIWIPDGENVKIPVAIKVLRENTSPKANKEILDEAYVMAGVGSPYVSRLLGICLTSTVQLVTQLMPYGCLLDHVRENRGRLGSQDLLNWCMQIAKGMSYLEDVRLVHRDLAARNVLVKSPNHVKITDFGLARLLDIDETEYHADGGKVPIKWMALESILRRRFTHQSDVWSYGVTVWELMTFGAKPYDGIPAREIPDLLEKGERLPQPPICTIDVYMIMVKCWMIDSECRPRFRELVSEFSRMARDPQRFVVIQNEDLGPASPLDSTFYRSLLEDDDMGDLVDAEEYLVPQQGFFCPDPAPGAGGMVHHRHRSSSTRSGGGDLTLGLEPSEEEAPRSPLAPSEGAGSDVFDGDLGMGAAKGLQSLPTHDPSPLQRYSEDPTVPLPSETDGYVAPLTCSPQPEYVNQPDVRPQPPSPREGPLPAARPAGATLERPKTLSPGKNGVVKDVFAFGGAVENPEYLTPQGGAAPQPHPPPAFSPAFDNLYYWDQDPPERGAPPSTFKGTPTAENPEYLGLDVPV
# [3] = reduced viability of SK-BR-3 breast cancer cells – cell-based, 24 h, human, pilot screen (AID 572;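 active = viability at or below 10% of carrier control in both of two separate runs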;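 also: compound exposure lasted between 18 and 24 h rather than exactly 24 h; 100% = carrier-treated control wells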); conditions: SK-BR-3 viability, CellTiter-Glo luminescence, at 10 µM, stronger effect = lower value
# [4] = HUVEC growth inhibition – cell-based, human, primary screen (AID 575;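 active = viability at or below 30% in both replicate assays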;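 also: 100% = median of untreated cell wells with 0.1% DMSO on each plate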); conditions: HUVEC proliferation, CellTiter-Glo luminescence, 72 h; at 10 µM; stronger effect = lower value
# [5] = H69AR cell proliferation blockers – human, duplicate replicates, primary screen (AID 580;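 active = viability at or under a set limit in both replicates, limit being median viability minus 3 SD, cut at about 48% in these data, passing the limit was not always enough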;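 also: 100% = mean luminescence of untreated wells and 0% = no signal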); conditions: H69AR lung tumor cells viability, ATP luminescence, 72 h; at 10 µM; stronger effect = lower value
# [6] = MRP1 drug-resistance reversers in H69AR cells – cell-based, doxorubicin co-treatment, pilot screen (AID 601;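 active = viability loss from added drug above about 55%, and viability with drug at most 40%, in both replicates, limit read from the data, passing the limit was not always enough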); conditions: CellTiter-Glo, 72 h, at 10 µM; for differential viability (reversal): stronger effect = higher value
# [7] = yeast transport mutant growth inhibition pilot in 384-well plates, post-Golgi transport modulator project (AID 636; in the data active = inhibition above about 31%); conditions: absorbance 615 nm, about 18 h, stronger effect = higher value
# [8] = growth suppression of yeast trafficking mutant, preliminary HTS, modulators of trafficking downstream of Golgi apparatus project, 1536-format plate, OD 615 nm (AID 637; in the data active = inhibition above about 30%); conditions: yeast transport mutant growth, absorbance 615 nm, 18 h; stronger effect = higher value
# [9] = S. cerevisiae growth inhibition in permissive medium (OD615), pilot counter-assay for S. cerevisiae lifespan shortening project, permissive growth control (AID 705;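 active = growth inhibition above 25% in both replicates, a cutoff set 3 SD above the mean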); conditions: OD615, 24 h, at 10 µM, stronger effect = higher value
# [10] = S. cerevisiae growth inhibition in restrictive medium, OD615, pilot screen, restrictive growth control, yeast lifespan reduction project (AID 706;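 active = growth inhibition above a set limit, 3 SD over mean compound inhibition, in both replicates, cut at about 43% in these data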;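 also: modified DeaD lifespan yeast strain shifted to restrictive glucose medium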); conditions: OD615, 48 h, at 10 µM, stronger effect = higher value
# [11] = doxorubicin toxicity protection in MRP-1 cells – H69AR cells, CellTiter-Glo, duplicate, MRP-1 activator project, pilot screen (AID 807;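 active = viability increase at or above a cutoff of the median across tested compounds plus 3 SD, cut at about 8.5% in these data, passing the limit was not always enough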;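 also: compound pretreatment 18-22 h then 72 h combined with doxorubicin; 0% = doxorubicin alone and 100% = vehicle without doxorubicin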); conditions: H69AR viability with doxorubicin, CellTiter-Glo luminescence; at 10 µM; stronger effect = higher value
# [12] = viability of HCT116 without oncogenic beta-catenin – human colon tumor cells, pilot screen (AID 823;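 active = cell viability at or below a set limit in both duplicate runs, the limit being the all-compound median minus 4 SD, cut at about 23% in these data, passing the limit was not always enough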;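 also: 0% = wells killed by 20 µM Hyamine and 100% = untreated DMSO cell wells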); conditions: HCT116 beta-catenin knockout viability, CellTiter-Glo, 60 h; at 10 µM; stronger effect = lower value
# [13] = viability of PTEN-null HCT116 cells – cell-based, HCT116 clonal line, CellTiter-Glo, pilot screen (AID 824;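 active = viability at or below 27.92% in each of two runs, the all-compound median minus 4 SD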;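 also: 0% = 20 µM Hyamine control and 100% = vehicle cell control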); conditions: HCT116 PTEN-deleted viability, 60 h, at 10 µM, stronger effect = lower value
# [14] = RAM pathway blockade in budding yeast – dse1pr::URA3 reporter, 5-FOA selection, pilot screen (AID 869);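 also: 0% = DMSO wells with no growth and 100% = 10 µM 1-NA-PP1 with full growth; RAM network block rescues cells from 5-FOA so hits raise OD615 growth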; conditions: S. cerevisiae dse1pr::URA3 5-FOA growth, OD615, 2 d; at 10 µM; stronger effect = higher value; strain carries analog-sensitive mutant Cbk1 kinase
# [15] = RAM signaling pathway blockade in yeast – S. cerevisiae, Pdr1DBD-CYC8 efflux-inhibited sensitized strain, primary screen (AID 1298;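 active = RAM network inhibition above 8.4% in each of two replicates, 3 SD over the compound average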;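 also: 0% = DMSO untreated cells without growth and 100% = 10 µM 1-NA-PP1 full growth; higher means more yeast growth rescued from 5-FOA killing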); conditions: S. cerevisiae cbk1-as DSE1-URA3 strain, 5-FOA growth OD615, 2 d; at 50 µM; stronger effect = higher value
# [16] = H69AR cells + 2 uM doxorubicin, measured here: viability with 2 uM doxorubicin, stronger effect = lower value
# [17] = H69AR cells, compound alone cytotoxicity
SMILES,viability [1],Her2 level [2],viability [3],viability [4],viability [5],differential viability (reversal) ([6]; H69AR cells + 2 uM doxorubicin),"viability [6, 16]","viability [6, 17]",inhibition [7],inhibition [8],growth inhibition [9],growth inhibition [10],viability increase [11],viability [12],viability [13],inhibition [14],RAM network inhibition [15]
NC(=O)C1CCN(C(=O)c2cc3n(n2)C(C(F)(F)F)CC(c2ccco2)N3)CC1 (stereo not given),84%,99.5% (inactive),84% (inactive),104% (inactive),85% (inactive),-0.83% (inactive),85.8%,85%,-0.93% (inactive),-4.67% (inactive),-7% (inactive),-1.27% (inactive),-1.57% (inactive),97% (inactive),97.4% (inactive),2.2% (inactive),0.98% (inactive)
CC1Cc2nc(SCC(=O)Nc3nccs3)n(C)c(=O)c2S1 (stereo not given),90%,89% (inactive),90% (inactive),72.7% (inactive),77.8% (inactive),-0.05% (inactive),77.8%,77.8%,-5.07% (inactive),-1.67% (inactive),-2.9% (inactive),-5.05% (inactive),-2.52% (inactive),105% (inactive),96.7% (inactive),1.56% (inactive),6.27% (inactive)
COc1cccc(NC(=O)C2CCCN(S(=O)(=O)c3cccc4cccnc34)C2)c1 (stereo not given),106%,102% (inactive),106% (inactive),77.8% (inactive),82.7% (inactive),-6.64% (inactive),89.3%,82.7%,-5.73% (inactive),-5.5% (inactive),-12.6% (inactive),-6.68% (inactive),-1.5% (inactive),72.4% (inactive),70.6% (inactive),1.77% (inactive),3.85% (inactive)
c1ccc(-c2cn3cccnc3n2)cc1,118%,88.5% (inactive),118% (inactive),106% (inactive),101% (inactive),10.5% (inactive),90.4%,101%,-6.45% (inactive),-0.73% (inactive),-10.6% (inactive),-27% (inactive),0.59% (inactive),110% (inactive),100% (inactive),3.13% (inactive),1.13% (inactive)
CC(=O)NC(C)c1nc2ccccc2n1C(C)C (stereo not given),90%,106% (inactive),90% (inactive),88.1% (inactive),93.9% (inactive),12.4% (inactive),81.5%,93.9%,-2.8% (inactive),-2% (inactive),-5.54% (inactive),-15.8% (inactive),-2.65% (inactive),84.8% (inactive),90% (inactive),3.16% (inactive),-0.31% (inactive)
CCOC(=O)C1=C(C)N(C)C(=O)NC1c1ccccc1OC (stereo not given),97%,88% (inactive),97% (inactive),88.2% (inactive),175% (inactive),64.2% (inactive),110%,175%,-8.24% (inactive),2.46% (inactive),-4.28% (inactive),-3.44% (inactive),0.16% (inactive),97.9% (inactive),93.4% (inactive),0.97% (inactive),2.01% (inactive)
Cn1c(SCC(=O)Nc2ccc(F)cc2)nnc1-c1cccnc1,93%,106% (inactive),93% (inactive),96.5% (inactive),104% (inactive),12.8% (inactive),90.8%,104%,-3.87% (inactive),-2.5% (inactive),-8.06% (inactive),0.86% (inactive),2.18% (inactive),104% (inactive),101% (inactive),0.43% (inactive),4.04% (inactive)
COc1ccc(CN2C(=O)CN=C2Nc2ccc(C)cc2C)cc1,85%,91% (inactive),85% (inactive),103% (inactive),84.9% (inactive),7.04% (inactive),77.8%,84.9%,-3.82% (inactive),-0.73% (inactive),-7.07% (inactive),-12.2% (inactive),-1.49% (inactive),101% (inactive),89.4% (inactive),3.82% (inactive),5.11% (inactive)
O=C(Nc1ccc(CN2CCOCC2)cc1)c1cc2ccccn2n1,100%,103% (inactive),100% (inactive),94.4% (inactive),94.7% (inactive),-0.47% (inactive),95.2%,94.7%,0.38% (inactive),2.5% (inactive),-4.72% (inactive),7.87% (inactive),2.39% (inactive),100% (inactive),95% (inactive),0.65% (inactive),1.45% (inactive)
COCCCNC(=O)CC1Oc2ccccc2NC1=O (stereo not given),86.5%,100% (inactive),86.5% (inactive),111% (inactive),83.3% (inactive),-5.41% (inactive),88.7%,83.3%,-5.73% (inactive),-2.83% (inactive),-2.61% (inactive),-1.36% (inactive),0.06% (inactive),97.6% (inactive),102% (inactive),1.65% (inactive),2.25% (inactive)

# From PubChem BioAssay
